Measured values reported in PubChem BioAssay (NCI).
The panel holds about 83,000 compounds, 20% with a hit somewhere; the sample as a whole holds those more often.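 Negative percent growth values reflect cell death: -40 means 40% of the cells present at the start died, and -100 means all died.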 A number with no mark means an inactive call. The source made the active and inactive calls.

System: SK-OV-3 ovarian
Test: NCI-60 one-dose screen, 48 h (100 = growth as untreated, 0 = no growth, -100 = all killed)
Settings: 10 µM
Method: Growth inhibition of the SK-OV-3 human tumor cell line is measured as a screen for anti-cancer activity. Cells are grown in 96 well plates and exposed to the test compound for 48 hours. Compounds are tested at a single concentration, which is 10^-5 M for most compounds. The reported endpoint is percent growth (GI% or GIPRCNT), where numbers from 0 - 100% represent growth inhibition, and numbers from -100% - 0 represent cell death. For example, a value of 40 represents 60% growth inhibition. A value of 0 means no net growth occurred over the course of the experiment. A value of -40 indicates 40% of cells at the beginning of the experiment died by the end of the experiment. A value of -100 means all cells are dead at the end of the experiment.
NCI-60 Human Tumor Cell Lines Screen was performed using the standard one-dose NCI protocol, which is described in more detail at https://dtp.cancer.gov/discovery_development/nci-60/default.htm.
Compounds with GIPRCNT values below 10 were considered active. Activity score was based on GIPRCNT using the following formula: […]
Score is 0 for GIPRCNT values of 100 or above, 50 for GIPRCNT values of 0, and 100 for GIPRCNT values of -100.

How did the growth turn out when `O=C1NC(=O)N(Cc2ccccc2)CC1Br` (stereo not given) was run?
The growth was 87%.

Which growth does the source give for `N#Cc1ncc(-c2cc(F)c(F)c(F)c2)c(NC2CCCCCC2)n1` here?
Its growth is 88.3%.

With `Cc1cc(N(CCCNc2ccnc3cc(Cl)ccc23)Cc2cccs2)nc(Cl)n1` as the compound, how does the growth read?
The growth was 42.4%.

`CCN(CC)CCCOCCCNc1cc(OC)cc2cccnc12` was tested. Which growth did it give?
Its growth is 97.3%.

For `COc1ccc2c(c1)nc(N)c1c3cccnc3cn21`, which growth is on record?
The growth was 9.24% (active).

For `COc1ccc(-c2nn(-c3cccc(NC(=O)Nc4cccc(C(F)(F)F)c4)c3)cc2-c2ccncc2)cc1Cl`, which growth is on record?
The growth was 20.4%.

Which growth does the source give for `Cc1cc(C)c(CCc2cc(C)c(C)cc2C)cc1C` here?
The growth was 114%.

`COc1ccc(C2=Nc3c(C)nn(-c4ccccc4)c3NC(c3ccc(Oc4ccnc5cc(Cl)ccc45)c(OC)c3)C2)cc1` (stereo not given) was tested. Which growth did it give?
The growth was 74.7%.

For `Cc1ccc(Nc2cc(C)nc(NCCCNc3ccnc4cc(Cl)ccc34)n2)cc1`, which growth is on record?
Its growth is -47.5% (active).

How did the growth turn out when `O=C(Nc1ccncc1)C(=O)c1cn(S(=O)(=O)c2cc(Cl)cc(Cl)c2)c2ccccc12` was run?
Its growth is 97.2%.

How did the growth turn out when `COc1cc2c(cc1OCCCCCCN1CCN(CC(=O)Nc3ccc(Cl)cc3C(=O)c3ccccc3Cl)CC1)N=CC1CCCN1C2=O` (stereo not given) was run?
The growth was -90.2% (active).

Which growth does the source give for `O=C(CCCCC(=O)Nc1ccc2c(c1)/C(=C/c1ccc[nH]1)C(=O)N2)NO` here?
Its growth is 73.6%.

Which growth does the source give for `COc1cc(-c2nn3c(/C=C4/C(=O)Nc5ccccc54)c(-c4ccc(C)cc4)nc3s2)cc(OC)c1OC` here?
Its growth is 79.5%.

With `c1ccc([I+]c2ccccc2)cc1` as the compound, how does the growth read?
The growth was 68.7%.

How did the growth turn out when `CN1CCCNc2c(c(=O)c2=O)NCCCN(C)CCCNc2c(c(=O)c2=O)NCCCN(C)CCCNc2c(c(=O)c2=O)NCCCN(C)CCCNc2c(c(=O)c2=O)NCCCN(C)CCCNc2c(c(=O)c2=O)NCCCN(C)CCCNc2c(c(=O)c2=O)NCCCN(C)CCCNc2c(c(=O)c2=O)NCCC1` was run?
Its growth is 29.4%.

With `O=C(CCCCCCC(=O)Nc1cccnc1)NO` as the compound, how does the growth read?
Its growth is 78.9%.

How did the growth turn out when `Cc1cc(C)c2c(n1)sc1c(Nc3ccc(Cl)cc3)ncnc12` was run?
Its growth is 35.2%.

With `N=C(N)c1ccc(-c2ccc(-c3ccccc3)o2)nc1` as the compound, how does the growth read?
Its growth is 100%.

`O=S(=O)(NCCCNc1nccc(-c2c(-c3ccc(F)cc3)nc3sccn23)n1)c1ccc2ccccc2c1` was tested. Which growth did it give?
Its growth is 65.2%.

With `COC(=O)c1ccc(=O)oc1` as the compound, how does the growth read?
Its growth is 107%.

`OCC1OC(n2cnc3c(N/N=C\c4ccccn4)ncnc32)C(O)C1O` (stereo not given) was tested. Which growth did it give?
The growth was 11.7%.

`COc1cc2cc3c(nc2cc1OC)CCN3Cc1ccc(NC(=O)Nc2ccc(F)cc2F)cc1` was tested. Which growth did it give?
Its growth is 84%.

With `N=C1c2nc3n(c2C(=O)c2nc4n(c21)CCCC4)CCCC3` as the compound, how does the growth read?
The growth was 95%.

For `Nc1c(C(=O)Nc2cccc(Br)c2)sc2nc3c(cc12)C(O)CCC3` (stereo not given), which growth is on record?
Its growth is 21.8%.

`CCC(=O)N1C/C(=C/c2ccc(OC)cc2)C(=O)/C(=C/c2ccc(OC)cc2)C1` was tested. Which growth did it give?
Its growth is 40.8%.

With `CCCCCC(=O)c1ccc(OCCCN2CCN(C(=O)OCC)CC2)cc1` as the compound, how does the growth read?
The growth was 104%.

With `Cc1ccc(C(=O)Nc2cccc(F)c2)cc1NC(=O)C1(c2ncnc3[nH]ccc23)CC1` as the compound, how does the growth read?
Its growth is 91.1%.

How did the growth turn out when `O=c1[nH]c2ccc(Cl)cc2c2ccccc12` was run?
The growth was 39.4%.

Which growth does the source give for `O=C(Nc1cccc(-n2cc(-c3ccncc3)c(-c3cc(O)cc(Cl)c3)n2)c1)Nc1ccc(Cl)c(C(F)(F)F)c1` here?
Its growth is 63.1%.

Which growth does the source give for `CC(=O)N1N=C(c2ccc(Cl)cc2)CC1c1sc(Cl)nc1Cl` (stereo not given) here?
The growth was 83.2%.

`COc1ccc(/C(=C2\O[C@@H]([C@H]3COC(C)(C)O3)[C@H]3OC(C)(C)O[C@@H]23)c2cc(OC)c(OC)c(OC)c2)cc1O` was tested. Which growth did it give?
The growth was 38%.

Which growth does the source give for `N#CCCN1C/C(=C/c2ccc(Br)cc2)C(=O)/C(=C/c2ccc(Br)cc2)C1` here?
Its growth is 9.84% (active).

`COc1ccc(-c2nc3sc(-c4ccc(OC)cc4)c(-c4ccc(OC)cc4)n3c2/C=C/c2ccc(C(C)C)cc2)cc1` was tested. Which growth did it give?
Its growth is 97.4%.

With `O=C(N/N=C\c1cc(Cl)ccc1[N+](=O)[O-])c1ccco1` as the compound, how does the growth read?
Its growth is 130%.

Which growth does the source give for `N#Cc1cc(-c2cc3ccccc3o2)oc1N` here?
Its growth is 17.3%.

`Nc1c(C(=O)Nc2ccccc2Cl)sc2nc3c(cc12)C(=O)CCC3` was tested. Which growth did it give?
The growth was 13.8%.

For `COc1ccc2c(c1)C(=O)c1c-2c(OCCN(C)C)nc2cc(OC)c(OC)cc12`, which growth is on record?
The growth was 74.2%.

Which growth does the source give for `c1ccc([C@H]2CN3CCSC3=N2)cc1` here?
Its growth is 107%.

`COc1ccc(-c2nc3sc(C4CC4)nn3c2/C=C2/C(=O)Nc3ccc(OC)cc32)cc1` was tested. Which growth did it give?
Its growth is 50.9%.

Which growth does the source give for `COc1cc(-c2nnc(-c3c(-c4ccc(F)cc4)nc4ccccn34)o2)cc(OC)c1OC` here?
Its growth is 76%.
